{"source": "PubChem BioAssay (EPA / NIEHS)", "note": "“And” between values parts separate entries of the source, which are not always exact repeats. Identical values can stand only once. More than one record can exist for a structure, and the calls need not agree. The source made the active and inactive calls. Rule for the calls: active = hit-call score of the fitted dose curve at least 0.9, where 1 is the maximum; inactive = score below 0.9."}
{"read-out": "Interleukin-1 alpha (IL1a), IL1A (gene 3552)", "test": "BSK_BE3C_IL1a: BioMAP Diversity Plus: BE3C Assay for Interleukin-1 alpha (IL1a) Biomarker Activity (AID 2283016)", "details": "primary human bronchial epithelial cells; actives raise or lower the signal", "description": "BSK_BE3C is a cell-based, multiplexed-readout assay that uses bronchial epithelial cell, a human lung primary cell, with measurements taken at 24 hours after chemical dosing in a 96-well plate.BSK_BE3C_IL1a is an assay component measured in the BSK_BE3C assay. It measures IL-1a antibody related to regulation of gene expression using ELISA technology.Data from the assay component BSK_BE3C_IL1a was analyzed into 1 assay endpoint. This assay endpoint, BSK_BE3C_IL1a, was analyzed with bidirectional fitting relative to DMSO as the negative control and baseline of activity. Using a type of binding reporter, gain or loss-of-signal activity can be used to understand changes in the signaling as they relate to the gene IL1A. Furthermore, this assay endpoint can be referred to as a primary readout, because this assay has produced multiple assay endpoints where this one serves a signaling function. To generalize the intended target to other relatable targets, this assay endpoint is annotated to the cytokine intended target family, where the subfamily is interleukins.\nThe levels of cell surface (or secreted, indicated by the prefix \"s\") biomarker endpoints were measured by ELISA. Overt cytotoxicity to cells in confluent adherent cultures (all systems other than the BT system) was assessed by measuring total protein levels using sulforhodamine B (SRB) staining in parallel cultures at the time of biomarker measurements, indicated as SRB endpoints. For proliferation assays for adherent cell types, individual cell types are cultured at sub-confluence and relative cell numbers quantified by SRB staining at time points optimized for each system (48 h: 3C and CASM3C systems; 72 h: BT and HDF3CGF systems; 96 h: SAg system). SRB was performed by staining cells with 0.1% SRB after fixation with 10% TCA and reading wells at 560 nm.Viability and proliferation of PBMC (T cells) was quantified by Alamar Blue reduction for the SAg and BT systems. For PBMC viability (referred to as PBMC Cytotoxicity within the assay endpoint names), cells were plated (75,000/well in a 96-well plate) and then chemical samples added for 1 h before addition of activators, SEB and TSST-1 (20 ng/mL final concentration each). Cells were incubated for 90 h. Then, Alamar Blue (20 uL/well) (Invitrogen, Cat DAL1100) was added for 6 h, and the plates were read with a fluorescence microplate reader at 546/580 nm (excitation/emission). For PBMC proliferation, cells were plated and activated as above but incubated for only 16 h prior to addition of Alamar Blue. Plates were read after 6 h."}
{"molecule": "O=C(Cl)C(F)(F)C(F)(F)C(F)(F)C(F)(F)C(F)(F)C(F)(F)F", "outcome": "inactive"}
{"molecule": "OC(O)C(F)(F)C(F)(F)F", "outcome": "inactive"}
{"molecule": "CCN(CC)c1ccc(C=O)cc1", "outcome": "inactive"}
{"molecule": "CCN(CC)c1ccc(C=O)c(O)c1", "outcome": "inactive"}
{"molecule": "NC(=O)C(F)(F)C(F)(F)C(F)(F)C(F)F", "outcome": "inactive"}
{"molecule": "CCOC(C=C(C)CCC=C(C)C)OCC", "AC50": "3.97 µM (active)"}
{"molecule": "O=C=NCc1cccc(CN=C=O)c1", "outcome": "inactive"}
{"molecule": "O=C(F)C1(F)C(F)(F)C(F)(F)C(F)(F)C(F)(F)C1(F)F", "outcome": "inactive"}
{"molecule": "C=CC(=O)OCCC(F)(F)C(F)(F)C(F)(F)C(F)(F)F", "outcome": "inactive"}
{"molecule": "OCCCC(F)(F)C(F)(F)C(F)(F)C(F)(F)C(F)(F)C(F)(F)C(F)(F)C(F)(F)F", "AC50": "46.9 µM (active) and 39.5 µM (active)"}
{"molecule": "NC(O)(C(F)(F)F)C(F)(F)F", "outcome": "inactive"}
{"molecule": "FC(F)(F)C(F)(F)C(F)(F)C(F)(F)C(F)(F)C(F)(F)CC[Si](Cl)(Cl)Cl", "outcome": "inactive"}
{"molecule": "O=S(=O)(OCC(F)(F)F)C(F)(F)C(F)(F)C(F)(F)C(F)(F)F", "outcome": "inactive"}
{"molecule": "Cc1cc(O)c(C(C)(C)C)cc1C(C)(C)C", "AC50": "4.77 µM (active)"}
{"molecule": "O=C(c1ccccc1)c1ccc(O)cc1O", "outcome": "inactive"}
{"molecule": "C=C(C)C(=O)OCC(F)(F)C(F)(F)C(F)(F)C(F)F", "outcome": "inactive"}
{"molecule": "CC(C)(C)c1cc(CCC(=O)NCCCCCCNC(=O)CCc2cc(C(C)(C)C)c(O)c(C(C)(C)C)c2)cc(C(C)(C)C)c1O", "outcome": "inactive"}
{"molecule": "NS(=O)(=O)C(F)(F)C(F)(F)C(F)(F)C(F)(F)C(F)(F)C(F)(F)F", "outcome": "inactive", "AC50": "31.6 µM (active)"}
{"molecule": "O=C1c2c(O)ccc(Nc3ccc(CCO)cc3)c2C(=O)c2c([N+](=O)[O-])ccc(O)c21", "outcome": "inactive"}
{"molecule": "Cc1ccc(S(=O)(=O)C(I)I)cc1", "AC50": "5.63 µM (active)"}
{"molecule": "Nc1cc([N+](=O)[O-])cc(Cl)c1O", "outcome": "inactive"}
{"molecule": "O=S(=O)(Cl)C(F)(F)C(F)(F)C(F)(F)C(F)(F)C(F)(F)C(F)(F)C(F)(F)C(F)(F)F", "AC50": "46.4 µM (active) and 47.1 µM (active)"}
{"molecule": "CNS(=O)(=O)C(F)(F)C(F)(F)C(F)(F)C(F)(F)C(F)(F)C(F)(F)C(F)(F)C(F)(F)F", "outcome": "inactive"}
{"molecule": "Cc1ccc(O)c(-n2nc3ccccc3n2)c1", "outcome": "inactive"}
{"molecule": "O=C(O)C(F)(F)C(F)(F)C(F)(F)OC(F)(C(F)(F)F)C(F)(F)F", "outcome": "inactive"}
{"molecule": "CC(C)CCCC(C)CCO", "note": "(stereo not given)", "AC50": "30.6 µM (active)"}
{"molecule": "C=CC(=O)OCC(F)(F)C(F)(F)C(F)(F)COC(=O)C=C", "AC50": "23.2 µM (active) and 17.5 µM (active)"}
{"molecule": "O=S(=O)(O)CCC(F)(F)C(F)(F)C(F)(F)C(F)(F)C(F)(F)C(F)(F)C(F)(F)C(F)(F)F", "outcome": "inactive"}
{"molecule": "NC(=O)C(F)(F)C(F)(F)C(F)(F)C(F)(F)C(F)(F)C(F)(F)C(F)(F)F", "outcome": "inactive"}
{"molecule": "O=C=Nc1cccc2c(N=C=O)cccc12", "outcome": "inactive"}
{"molecule": "CCN=C1C=CC(=C(c2ccc(N(CC)CC)cc2)c2ccc(N(CC)CC)cc2)c2ccccc21", "AC50": "1.99 µM (active) and 1.72 µM (active)"}
{"molecule": "C[Si](Cl)(Cl)CCC(F)(F)C(F)(F)C(F)(F)C(F)(F)C(F)(F)C(F)(F)F", "outcome": "inactive"}
{"molecule": "Cc1cc(C)c(O)c(C(C)(C)C)c1", "AC50": "32.6 µM (active)"}
{"molecule": "O=C(O)C(F)(F)C(F)(F)C(F)(F)C(=O)O", "outcome": "inactive"}
{"molecule": "O=C(O)CCC(F)(F)C(F)(F)C(F)(F)C(F)(F)C(F)(F)C(F)(F)C(F)(F)F", "outcome": "inactive"}
{"molecule": "CN(C(=O)C(F)(F)C(F)(F)C(F)(F)F)[Si](C)(C)C", "outcome": "inactive"}
{"molecule": "OCC(F)(F)C(F)(F)C(F)(F)C(F)(F)C(F)(F)C(F)(F)C(F)(F)C(F)(F)CO", "AC50": "30 µM (active)", "outcome": "inactive"}
{"molecule": "NCC(F)(F)C(F)(F)C(F)(F)C(F)(F)C(F)(F)C(F)(F)F", "outcome": "inactive"}
